Structures are written as SMILES. About 4,000 (25%) of roughly 16,000 compounds were called active. Roughly 26% stayed inconclusive and do not appear here. Calls come from the whole dose curve; as a rule, active = well fitted curve in the direction sought with a large enough effect; inconclusive = small, poorly fitted or top-dose-only effect, or effect the other way; inactive = no such curve, though single readings can be large or run the other way. A selection follows.

50 compounds from PubChem BioAssay AID1851 (National Center for Advancing Translational Sciences (NCATS), 2009) can be followed below.
% is set by controls: 0 for no effect and ±100 for the full control effect.

The target of the test is Cytochrome P450 2C9 (Homo sapiens) (UniProt P11712). Put plainly: Cytochrome panel assay with activity outcomes. To be noted: recombinant CYP, pro-luciferin dealkylation, luminescence, p450-cyp2c9; series mostly up to 57.1 µM; activity, negative = inhibition: at the top concentration.
Cytochrome P450 2C9 (Homo sapiens), sequence (P11712 whole entry, looked up): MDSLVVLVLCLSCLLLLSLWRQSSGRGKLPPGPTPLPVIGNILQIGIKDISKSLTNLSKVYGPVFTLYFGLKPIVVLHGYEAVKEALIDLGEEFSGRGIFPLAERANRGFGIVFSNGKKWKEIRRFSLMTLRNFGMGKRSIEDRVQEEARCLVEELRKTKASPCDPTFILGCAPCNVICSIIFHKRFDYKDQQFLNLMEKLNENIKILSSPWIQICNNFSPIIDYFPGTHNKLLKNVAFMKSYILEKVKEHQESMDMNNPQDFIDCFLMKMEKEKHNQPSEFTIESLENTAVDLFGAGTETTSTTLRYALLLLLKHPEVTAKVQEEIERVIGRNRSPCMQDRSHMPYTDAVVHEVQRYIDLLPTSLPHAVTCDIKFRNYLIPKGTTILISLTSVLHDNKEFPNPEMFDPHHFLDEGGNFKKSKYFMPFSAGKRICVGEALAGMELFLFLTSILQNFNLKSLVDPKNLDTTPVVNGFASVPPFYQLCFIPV
In the case of `O=C(Oc1ccccc1)N1CCC2(CCCN(c3ccc(-c4ccccc4)cc3)C2)CC1`, the “activity, negative = inhibition” value was 17.5% (inactive).

As for `COc1ccccc1CNc1cc(-c2ccccc2C)ncn1`, the activity, negative = inhibition was -15.1% [at 2.29 µM] (inactive).

For the compound `CCNc1ncc2nc(-c3ccc(F)cc3)c(=O)n(CCOC)c2n1`, the “activity, negative = inhibition” value was -4.26% (inactive).

`Cc1ccc(OCC(=O)NNC(=O)CCC(=O)Nc2ccc(C)cc2C)cc1`: the “activity, negative = inhibition” value was 33.9% (inactive).

Regarding `CCCCOc1ccccc1C1CC(=O)NC2=C1C(=O)CCC2` (stereo not given), the AC50 is 17.8 µM (active).

As to `Cn1cc(-c2nc3cncnc3n(C3CC3)c2=O)c2ccccc21`, the “activity, negative = inhibition” value was 9.43% (inactive).

As to `Cc1c(Cl)cccc1NC(=O)c1ccc(-n2ccnc2)nc1`, the AC50 is 0.0794 µM (active).

Regarding `COc1ccc2[nH]cc(CCNc3cc(-c4ccoc4)ncn3)c2c1`, the activity, negative = inhibition is -23.3% [at 2.29 µM] (inactive).

In the case of `CCOc1ccccc1NC(=O)CSc1nnc(-c2cnccn2)n1C`, the “activity, negative = inhibition” value is -16% (inactive).

`O=C(O)c1ccc(C(=O)Nc2cccc3ccccc23)c(C(=O)O)c1`: the activity, negative = inhibition was -2.72% [at 11.4 µM] (inactive).

Take `O=C(O)CC[P+](c1ccccc1)(c1ccccc1)c1ccccc1`: the activity, negative = inhibition is 8.46% [at 11.4 µM] (inactive).

For the compound `COc1cc2c3cc1Oc1cc(ccc1O)C[C@@H]1c4c(cc(OC)c(O)c4Oc4ccc(cc4)C[C@H]3[N+](C)(C)CC2)CC[N+]1(C)C`, the activity, negative = inhibition is 4.34% [at 11.4 µM] (inactive).

Turning to `c1ccc(-c2nc(N3CCCCCC3)nc(-n3ccnc3)n2)cc1`, the AC50 was 5.01 µM (active).

In the case of `O=C(Nc1ncc(Cc2cccc(Cl)c2)s1)c1cccs1`, the AC50 is 11.2 µM (active).

`Cc1ccc(Sc2cc(Cl)nc(N)n2)cc1`: the “activity, negative = inhibition” value was -3.63% (inactive).

For `CC1=NN(c2ccccc2)C(=O)[C@@H]1N=Nc1ccc(S(N)(=O)=O)cc1`, the activity, negative = inhibition is 3.33% [at 11.4 µM] (inactive).

Regarding `CN(C)C(=O)c1ccc(-c2nc(N(C)Cc3ccco3)c3ccccc3n2)cc1`, the “activity, negative = inhibition” value was 5.2% [at 2.29 µM] (inactive).

As for `Cc1ccc([N+](=O)[O-])cc1NC(=S)NC(=O)CC(C)(C)C`, the AC50 was 2.24 µM (active).

Take `ClC(Cl)(Cl)C(N1CCN(c2ccccc2)CC1)N1CCN(c2ccccc2)CC1`: the activity, negative = inhibition is 18.4% [at 11.4 µM] (inactive).

As for `Nc1[nH]c(=O)nc2c1ncn2[C@H]1O[C@@H](CO)[C@@H](O)[C@@H]1O`, the activity, negative = inhibition was -0.314% [at 11.4 µM] (inactive).

As to `Cc1[nH]c2ccccc2c1/C=C/c1cc[n+](C)cc1`, the “activity, negative = inhibition” value is 23.4% (inactive).

In the case of `COc1ccc(-c2cc(C3CCN(c4ccc(C(C)=O)cc4[N+](=O)[O-])CC3)[nH]n2)cc1`, the AC50 was 7.94 µM (active).

Take `COC(=O)c1ccc(/C=N\NC(=O)c2ccc(C)cc2Cl)cc1`: the AC50 is 8.91 µM (active).

As to `COc1ccc(O[C@H]2C=C[C@@H](c3ccccc3)O[C@H]2COC(=O)N2CCCCC2)cc1`, the AC50 is 2.51 µM (active).

As for `COc1cc(NC(=O)c2ccc(COCC(F)(F)F)cc2)cc(OC)c1OC`, the “activity, negative = inhibition” value was 22.1% (inactive).

With `COc1ccc(-n2nnnc2SCC(=O)Nc2ccccc2)cc1`, the “activity, negative = inhibition” value is -16.3% (inactive).

In the case of `Cc1ccc(OCC(=O)N/N=C\c2c(C)n(C)c3ccccc23)c([N+](=O)[O-])c1`, the “activity, negative = inhibition” value is -12% (inactive).

In the case of `COc1ccc(NS(=O)(=O)c2ccc(I)cc2)cc1N1CCN(C)CC1`, the “activity, negative = inhibition” value is -14% (inactive).

As to `COc1ccc(CNC(=O)/C=C/c2ccc(OCCCF)cc2)cc1`, the “activity, negative = inhibition” value was -25.4% (inactive).

With `Cn1c(=O)c2[nH]c(CCCCc3nc4ccccc4[nH]3)nc2n(C)c1=O`, the activity, negative = inhibition is 2.16% [at 11.4 µM] (inactive).

In the case of `COc1cc(C(=O)Nc2cc(C(F)(F)F)ccc2Cl)cc(OC)c1OC`, the AC50 is 8.91 µM (active).

Turning to `Cc1ccccc1C(=O)c1c[nH]c(C(=O)NCC2CCCO2)c1` (stereo not given), the “activity, negative = inhibition” value was 25.6% (inactive).

In the case of `O=C(O)COc1c(Cl)cc(Cl)c2cccnc12`, the activity, negative = inhibition is 15.5% [at 11.4 µM] (inactive).

For `Cc1noc(C)c1-c1cc(Nc2ccccc2)ncn1`, the activity, negative = inhibition was -12.1% [at 2.29 µM] (inactive).

For the compound `COc1ccccc1-c1cncnc1Nc1ccc(F)cc1`, the activity, negative = inhibition was -21.5% [at 2.29 µM] (inactive).

Consider `O=C(c1cccc(F)c1)N1CCC2(CCCN(Cc3ccncc3)C2)CC1`, for which the AC50 was 0.631 µM (active).

On to `CN1CCC[C@@H]1CCO[C@](C)(c1ccccc1)c1ccc(Cl)cc1`, for which the activity, negative = inhibition was 2.58% [at 25.6 µM] (inactive).

As for `CC1(O)c2ccccc2C(=O)N1CCc1ccccc1F` (stereo not given), the half-maximal activity concentration (AC50) was 15.8 µM (active).

Consider `O=C(CSc1ncccn1)Nc1ccc(S(=O)(=O)N2CCCCC2)cc1`, for which the AC50 is 7.94 µM (active).

Turning to `CN1CCN(c2ncnc3ccc(-c4ccccc4Cl)cc23)CC1`, the activity, negative = inhibition is -20.9% [at 2.29 µM] (inactive).

`CC(C)NC(=O)N1CC2(CCN(C(=O)c3ccco3)CC2)C1`: the “activity, negative = inhibition” value was 2.28% (inactive).

In the case of `O=C(N[C@@]1(C(=O)O)C[C@@H]1c1ccccc1)c1ccccc1`, the activity, negative = inhibition is 5.78% [at 11.4 µM] (inactive).

Consider `FC(F)(F)c1ccccc1-c1cncnc1Nc1ccccc1`, for which the activity, negative = inhibition was -0.414% [at 2.29 µM] (inactive).

As for `COc1ccccc1-c1cc(NCc2cccc(C)c2)ncn1`, the activity, negative = inhibition is 0.571% [at 2.29 µM] (inactive).

As to `COc1ncc2nc(-c3ccc(F)cc3)c(=O)n(Cc3ccc(F)cc3)c2n1`, the “activity, negative = inhibition” value is -4.72% (inactive).

As for `CCc1ccc(C(=O)COC(=O)C(Cc2ccccc2)NC(=O)C2CCC(C)CC2)cc1` (stereo not given), the “activity, negative = inhibition” value was -22.4% (inactive).

Regarding `N[C@@]1(C(=O)O)CN[C@H](C(=O)O)C1`, the “activity, negative = inhibition” value was 2.03% (inactive).

Turning to `N/C(=N\c1nc2ccccc2o1)NC(=O)c1ccccc1F`, the AC50 was 12.6 µM (active).

As for `COc1ccc2c(c1)c(CC(=O)O)c(C)n2C(=O)c1ccccc1`, the AC50 was 10 µM (active).

As for `CN(C)Cc1ccccc1-c1ccc2ncnc(N3CCOCC3)c2c1`, the activity, negative = inhibition was 8.68% [at 2.29 µM] (inactive).
